Source: PubChem (several laboratories)
Pyk2 oligo antag = antagonists of Pyk2 self-association, primary screen, Q293 cells, FERM NanoBiT luminescence, HTS | active compounds read low | z-score (the deposit names both 25 µM and 10 µM) | actives 0.83% (n = 99,000) | AID 1347419, 2020;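 active means Z-score of -3 or lower, scaled per plate to the spread of control and sample wells; inactive means z-score above -3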;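 further: negative z-score means lost luminescence so less FERM oligomerization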
Cav32 inh = Cav3.2 calcium influx blockers – cell-based, Fluo-4 calcium fluorescence, FDSS, MLSMR library, primary screen; Voltage-dependent T-type calcium channel subunit alpha-1H (Homo sapiens), O95180; Cav3.2-expressing cells; active compounds read low; B-score at 10 µM; actives 4% (n = 100,000); AID 449739, 2010;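 active means single-dose well whose peak fluorescence ratio is a statistical outlier from its plate by either plate-standardised score or position-corrected B-score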
PostGolgi ctrl = growth inhibition of yeast control strain, primary screen, counter-screen for post-Golgi transport modulator project | actives 5% (n = 98,000) | inhibition, % at 10 µM | efflux-deficient yeast background strain, growth absorbance A615, 16 h | AID 738, 2007
PostGolgi yeast = phenotypic screen on post-Golgi transport, primary screen. inhibition, % at 10 µM. actives 0.9% (n = 98,000). post-Golgi transport phenotypic cell assay;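 further: yeast cells grown in 1536-well plates; yeast grown about 18 h at 30C before absorbance read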
Hits are given with their value; 0 = inactive; - = no result shown. Rows were chosen to be rich in hits. Some 8% of all compounds tested hit in one or more screens of this group. Unless noted, no stated cut-off is given here; in the data, active means inhibition above about 30%; inactive means the rest.

SMILES | Pyk2 oligo antag | Cav32 inh | PostGolgi ctrl | PostGolgi yeast
O=C(NCc1ccccc1)c1cccc(COc2ccccc2Cl)c1 | 0 | -6.5 | 0 | 0
C#C[C@]1(O)CCC2C3CCC4=Cc5oncc5CC4(C)C3CCC21C (some centres not stated) | - | -4.8 | - | -
Cc1cc(C)cc(NC(=O)Cn2c(=O)oc3cc(S(=O)(=O)N4CC(C)CC(C)C4)ccc32)c1 (configuration not stated) | - | -4.28 | 0 | 0
O=C(CN1CCOCC1)N(c1ccccc1)c1ccc2ccccc2c1 | 0 | 0 | 0 | 0
COC(=O)c1[nH]c2ccc(C)cc2c1NC(=O)CCN1CCN(Cc2ccc3c(c2)OCO3)CC1 | 0 | 0 | 0 | 0
Cc1ccc(NC(=O)c2cccc3c2C(=O)N(C2CCCCC2)C3)cc1 | 0 | 0 | 44 | 0
O=C(CN1CCN(c2ccccn2)CC1)N(c1ccccc1)c1ccc2ccccc2c1 | 0 | -6.3 | 66 | 0
COC(=O)c1cn(NC(=O)c2cccnc2)c(=O)c2ccccc12 | 0 | 0 | 0 | 0
COC(=O)/C=C/CSC1=N/C(=C/c2ccc(-n3cncn3)cc2)C(=O)N1 | 0 | 0 | 0 | 0
O=C(CSCc1ccc(Cl)cc1)c1ccco1 | - | 0 | 0 | 0
COc1ccc(NS(=O)(=O)c2cc(NC(=O)[C@@H](NC(=O)c3ccccc3)C(C)C)ccc2C)cc1 | 0 | - | - | -
COc1ccc(OC)c(Nc2cc(-c3ccccc3)nc(N)n2)c1 | - | -4.5 | 0 | 0
CCn1c(SCC(=O)N2CCCc3ccccc32)nnc1-c1ccco1 | 0 | 0 | 0 | 49
CCOc1ccccc1N1CCN(C(=O)CC(C)C)CC1 | 0 | - | - | -
COc1cc(NS(=O)(=O)c2ccc(OC)c(C)c2C)c(OC)cc1Cl | 0 | -7.4 | 36 | 0
COc1cc(-c2nc(-c3ccc4c(c3)-c3ccccc3S4(=O)=O)c(-c3ccccc3)[nH]2)cc(OC)c1O | 0 | 0 | 0 | 0
COC(=O)C1=CN(CC2CCCO2)C=C(C(=O)OC)C1c1ccccc1C(F)(F)F (configuration not stated) | 0 | 0 | 0 | 0
CCNC(=S)N(Cc1ccc2c(c1)OCO2)C1CC(=O)N(c2ccc(F)cc2)C1=O (configuration not stated) | 0 | -7.1 | 0 | 0
CCOc1cc(CNC(C)(C)CO)cc(Br)c1OCc1ccc(Cl)cc1Cl | 0 | 0 | 90.7 | 0
N#CC(c1ccc(Cl)cc1)c1ccc(Cl)nn1 (configuration not stated) | 0 | 0 | 0 | 0
CCOC(=O)c1c(C)oc2c1c(C=NCc1ccccn1)c(O)c1ccccc12 | - | - | 0 | 0
c1ccc(CCCNc2ncnc3nc[nH]c23)cc1 | - | 0 | 0 | 0
Cc1cc(C2C(C#N)=C(N)OC3=C2C(=O)CC(C)(C)C3)c(C)s1 (configuration not stated) | 0 | 0 | 41 | 0
CC1CC(C)CN(C(=O)c2ccc3c(=O)n(Cc4ccc5c(c4)OCO5)c(=S)[nH]c3c2)C1 (configuration not stated) | 0 | 0 | 36 | 0
COc1cc2[nH]c3c(Cl)ncnc3c2cc1OC | 0 | - | - | -
SMILES | Pyk2 oligo antag | Cav32 inh | PostGolgi ctrl | PostGolgi yeast
CCOC(=O)N1CCN(Cc2ccccn2)CC1 | 0 | 0 | 0 | 0
O=C(Cn1cc(C(=O)c2cccs2)c2ccccc21)NCc1ccc2c(c1)OCO2 | - | 0 | 0 | 0
O=C(NCCSCc1c(F)cccc1Cl)c1ccc(CN2CCOCC2)cc1 | 0 | - | - | -
Cc1ccc(S(=O)(=O)c2c(N)n(NC(=O)c3ccco3)c3nc4ccccc4nc23)cc1 | 0 | -5.5 | 0 | 0
CS(=O)(=O)N(CC(=O)N1CCN(c2cccc(Cl)c2)CC1)C1CCCCC1 | 0 | 0 | 0 | 0
COc1c2c(nc3ccccc13)OC(C(C)(O)CO)C2 (configuration not stated) | 0 | 0 | 0 | 0
COC(=O)C1=C(C(=O)OC)[C@@H]2N(Cc3ccccc3)c3ccccc3[C@@]23C[C@@H](C(=O)OC)N(C(=O)COCc2ccccc2)C3=N1 | - | 0 | - | -
Cc1ccc(C(=O)OCC(=O)Nc2sc3c(c2C#N)CCCCC3)cc1NC(=O)c1ccco1 | 0 | -3.8 | 0 | 0
Cc1cccc(NC(=S)NNC(=O)c2csc(C(C)C)c2)c1 | 0 | -5.5 | - | -
Cn1c2c(c(=O)n(C)c1=O)C(C(F)(F)F)(C(F)(F)F)N=C(c1ccccc1Cl)N2 | 0 | 0 | 0 | 31.0
Cc1cc(C)c2cc(CN(Cc3ccc4c(c3)OCO4)Cc3nnnn3Cc3ccco3)c(=O)[nH]c2c1 | 0 | 0 | 0 | 0
CCN(CC)S(=O)(=O)c1cc(Br)c(C)cc1OC | 0 | - | 33 | 0
COc1ccc(/C=C/C(O)=C2/C(=O)N(C)C3(C)CC2c2ccccc2O3)cc1 (configuration not stated) | 0 | -5 | 0 | 0
Cc1c(NC(=O)/C=C/c2cn(-c3ccccc3)nc2-c2ccccc2)c(=O)n(-c2ccccc2)n1C | 0 | -4.5 | 0 | 0
CCc1nnc(NC(=O)C2CCCN2C(=O)NC2CCCCC2)s1 (configuration not stated) | 0 | 0 | 0 | 0
O=C(Nc1ccc(Cl)cc1)N1CCC(c2nc(-c3cccs3)no2)CC1 | 0 | 0 | 44 | -
CC1CC(C)CN(S(=O)(=O)c2ccc(C(=O)N3CCN(c4ccccc4)CC3)cc2)C1 (configuration not stated) | 0 | 0 | 0 | 0
Cc1nc2cc(NS(=O)(=O)c3c(C)c(C)cc(C)c3C)ccc2s1 | -3.8 | 0 | - | -
COc1cccc(Cn2cnc3c(NS(=O)(=O)c4cccc(Cl)c4Cl)c(C)c(C)cc32)c1 | 0 | -5.4 | 0 | 0
O=C(Nc1cccc(Br)c1)c1ccc(CSc2ccccc2)cc1 | 0 | - | 0 | 0
Cc1ccccc1C(=O)/C=C1/c2ccccc2CC(C)(C)N1C | 0 | -3.88 | 0 | 0
O=C(COc1cc(Cl)ccc1Cl)Nc1nnc(CC(=O)N2CCOCC2)s1 | 0 | 0 | 0 | 0
CCOC(=O)CCCSc1nc2sc3c(c2c(=O)[nH]1)CCC3 | 0 | 0 | 0 | 0
O=C1OCC2=C1C(c1ccc(F)cc1)Sc1ccccc1N2 (configuration not stated) | 0 | 0 | 0 | 93.6
CCOc1ccccc1-c1nnc(SCC(=O)Nc2ccccc2)o1 | 0 | 0 | 43 | 0
SMILES | Pyk2 oligo antag | Cav32 inh | PostGolgi ctrl | PostGolgi yeast
COc1ccccc1-c1nnc(NC(=O)c2ccc(S(=O)(=O)N(C)Cc3ccccc3)cc2)o1 | - | -5.8 | 0 | 0
CCOC(=O)N1CCC(NC(=O)C2CCN(S(=O)(=O)c3cccc4cccnc34)CC2)CC1 | - | 0 | 0 | 0
CCCCNC(=O)Cc1coc2ccc3ccccc3c12 | 0 | 0 | 0 | 0
Cc1occc1C(=O)Nc1cccc(C(=O)NCc2ccccc2)c1 | 0 | -3.8 | 0 | 0
CC(NC(=O)C12CC3CC(CC(C3)C1)C2)c1ccc2c(c1)OCCO2 (configuration not stated) | 0 | 3.5 | 0 | 0
COc1cccc2c1C(=O)c1ccc3ccccc3c1C2=O | 0 | - | 0 | 0
Cc1ccc(NC(=O)C2CCCN2S(=O)(=O)c2ccc(F)cc2)c(C)c1 (configuration not stated) | 0 | 0 | 0 | 0
Cc1ccc(C2(c3ccc(C)cc3)CC2C(=O)Nc2ccc([N+](=O)[O-])cc2O)cc1 (configuration not stated) | -3.36 | 0 | 90.8 | 101.5
CCCCc1ccc(CC2S/C(=C(\C#N)C(=O)N3CCOCC3)N(c3ccccc3)C2=O)cc1 (configuration not stated) | 0 | -3.9 | 37 | 0
COc1cc2[nH]c3c(N4CCN(c5ccc(Cl)cc5)CC4)ncnc3c2cc1OC | -3.2 | 0 | 0 | 0
O=C(Nc1ccc(F)cc1)NC1(C(=O)NCc2ccco2)CCCCC1 | 0 | 0 | 31.5 | 0
C#CCNc1nc(CC)nc2c1nnn2Cc1ccccc1F | 0 | 0 | 0 | 0
c1ccc(-n2nnnc2SCc2cccc3nsnc23)cc1 | 0 | 0 | 0 | 0
CC(C)COC(=O)c1cc(-c2ccc(/C=N/n3cnnc3)o2)ccc1Cl | 0 | 0 | 36 | 0
Cc1ccc(Cl)cc1N1CCN(C(=O)C2CCN(S(=O)(=O)c3c(C)nn(C)c3C)CC2)CC1 | 0 | - | 40.8 | 0
CSC1=N/C(=C\c2ccccc2)C(=O)N1C | 0 | 0 | 0 | 0
